High-throughput results: PubChem BioAssay, several laboratories
An excerpt weighted towards active compounds, which were near 4% of everything screened.
ADAM17 inh = ADAM17 inhibition, QFRET primary screen. inhibition, % at 6.95 µM. 370,000 compounds, 0.83% hits. P78536. recombinant ADAM17, EDANS/DABCYL FRET peptide cleavage. AID 720648;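 active means inhibition above the mean of compounds lying between control limits plus 3 SD, set per campaign, cut at about 8.5% in these data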;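 further: 0% = DMSO-only wells as the low control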
Target sequence (P78536 215-824 limits assumed): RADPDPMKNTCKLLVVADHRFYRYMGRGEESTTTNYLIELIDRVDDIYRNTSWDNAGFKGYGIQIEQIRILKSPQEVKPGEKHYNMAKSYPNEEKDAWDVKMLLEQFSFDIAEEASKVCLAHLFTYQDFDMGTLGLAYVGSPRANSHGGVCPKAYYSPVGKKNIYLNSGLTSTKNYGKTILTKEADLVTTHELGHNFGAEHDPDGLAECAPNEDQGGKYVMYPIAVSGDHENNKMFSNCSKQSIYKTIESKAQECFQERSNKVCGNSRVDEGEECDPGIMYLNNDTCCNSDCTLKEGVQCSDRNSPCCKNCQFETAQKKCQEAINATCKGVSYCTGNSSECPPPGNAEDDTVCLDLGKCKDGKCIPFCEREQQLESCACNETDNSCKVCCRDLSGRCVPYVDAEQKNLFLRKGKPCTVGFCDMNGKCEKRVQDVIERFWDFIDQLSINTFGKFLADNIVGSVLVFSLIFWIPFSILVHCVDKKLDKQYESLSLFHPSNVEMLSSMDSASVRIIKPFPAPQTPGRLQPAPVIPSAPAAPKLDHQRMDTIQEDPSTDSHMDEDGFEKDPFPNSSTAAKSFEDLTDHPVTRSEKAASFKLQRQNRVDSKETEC
FAS TE block = inhibitors of human fatty acid synthase thioesterase domain. P49327. recombinant FAS-TE, OMFH fluorogenic substrate, fluorescence endpoint. inhibition, % at 15 µM. 360,000 compounds, 0.67% hits;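 active means compounds whose normalised, plate-corrected inhibition of enzyme fluorescence in the single-dose primary screen is 50% or more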;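 further: 0% = DMSO with enzyme and 100% = substrate without enzyme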
GRIN3A LBD mod = modulates the human NR3A ligand-binding domain. NR3A LBD differential scanning fluorimetry, Tm shift; 0% = protein alone, 100% = glycine-bound protein. Tm shift relative to glycine control, % at 25 µM. 340,000 compounds, 2.5% hits. AID 1259313;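 active means melting temperature shift of at least 10% of the positive control shift, at one fixed dose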
aDG glyco up = increases alpha dystroglycan glycosylation; Pro5-aDG cells, alpha-DG glycosylation AlphaScreen (IIH6); 0% Pro5, 100% B10-LARGE cell signal; activation, % at 10 µM; 360,000 compounds, 0.22% hits; AID 624168;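 active means activation of at least 8% versus controls, or a plate z-score of at least 8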;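 further: Pro5 are CHO cells carrying HIG-tagged alpha-DG that lacks glycosylation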
ADAM10 inh = ADAM10 inhibition, QFRET primary screen; O14672; recombinant ADAM10, EDANS/DABCYL FRET peptide cleavage, 3 h; inhibition, % at 7 µM; 370,000 compounds, 0.62% hits; AID 720582;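 active means inhibition above a per-campaign cutoff equal to the mean of compounds falling between control-based bounds plus 3 SD, cut at about 20% in these data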;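 further: 0% = DMSO wells while the 100% control is not disclosed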
FAS-TE conf = confirmation of human fatty acid synthase thioesterase inhibitors | recombinant FAS-TE, OMFH fluorogenic substrate, fluorescence | inhibition, % at 15 µM | 2,300 compounds, 45% hits | shares compounds with FAS TE block;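 active means compounds inhibiting the enzyme by at least 50% at 15 µM in any one of the replicates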;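 further: 0% = enzyme with DMSO only and 100% = wells lacking enzyme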
* = called active by the depositor; / = no result given.

SMILES | ADAM17 inh | FAS TE block | GRIN3A LBD mod | aDG glyco up | ADAM10 inh | FAS-TE conf
Cc1ccc(S(=O)(=O)N2CCOCC2)cc1NC(=O)CSc1nc2ccccc2c(=O)n1Cc1ccccc1 | -1 | 50* | 14* | 1 | -5 | 24
O=C(NC(NC(=S)Nc1ccccc1C(=O)O)C(Cl)(Cl)Cl)c1ccco1 (stereo not given) | -20 | 0 | 1 | 0 | -52 | /
CCCOc1ccc(NC(=O)CC2C(=O)N(C)C(=S)N2Cc2cccs2)cc1 (stereo not given) | 6 | 64* | 9 | 0 | 12 | 65*
COc1ccc(S(=O)(=O)N2CCN(Cc3ccccc3)CC2)cc1OC | -2 | 3 | 3 | 0 | -1 | /
CCOc1cc(C(=O)NC(C)C2CCCO2)cc(OCC)c1OCC (stereo not given) | -4 | -4 | 1 | 0 | -1 | /
O=C(Nc1cc([N+](=O)[O-])ccc1Cl)C(Sc1ccccc1)c1ccccc1 (stereo not given) | 5 | 73* | -2 | 0 | 10 | 67*
CCOC1=C2[C@@H](CN(S(=O)(=O)c3ccc(C)cc3)[C@H]2c2ccccc2F)[C@H]2C(=O)N(C3CCCCC3)C(=O)[C@H]2C1 | -3 | 72* | / | 0 | -7 | 23
O=S(=O)(c1ccc(Br)s1)N1CCC(Cc2ccccc2)CC1 | -4 | 28 | 1 | 0 | -5 | /
CCOC1=C2[C@@H](CN(S(=O)(=O)c3ccccc3C)[C@H]2c2ccc(Cl)cc2)[C@H]2C(=O)N(c3ccccc3)C(=O)[C@H]2C1 | 4 | 83* | / | 0 | 18 | 16
O=[N+]([O-])c1c(Nc2ccc(O)cc2)cc(Cl)c2nonc12 | 0 | 60* | -7 | 0 | -7 | 44*
O=C(N/C(=C/c1ccccc1)C(=O)N1CCOCC1)c1ccc([N+](=O)[O-])cc1 | -1 | 53* | -4 | 0 | -2 | 47*
Cc1ccccc1Cn1cc(S(=O)(=O)c2ccc(C(C)C)cc2)c(=O)c2cc3c(cc21)OCO3 | -3 | 62* | 0 | 0 | -10 | 32
CC(C)(C)C1COc2ccccc2N1C(=O)c1cccc(Cl)c1 (stereo not given) | -9 | 9 | -1 | 0 | 8 | /
Cc1ccc(S(=O)(=O)N2C[C@H]3[C@H]4C(=O)N(Cc5ccccc5)C(=O)[C@H]4CC(=O)[C@H]3[C@@H]2c2ccccc2Cl)cc1 | 6 | 85* | / | 0 | 15 | 22
C[C@@H]1CN([C@@H](C)CO)C(=O)c2cc(NC(=O)Nc3cccc4ccccc34)ccc2O[C@@H](C)CCCCO[C@H]1CN(C)C(=O)c1ccccc1 | -17 | 11 | / | 0 | -66 | /
C/C=C/C(=O)N1CC2(CC(c3cccc(NC(=O)CC(c4ccccc4)c4ccccc4)c3)=NO2)C[C@H]1C(N)=O (stereo not given in full) | 4 | 3 | -4 | 0 | 11 | /
O=C(NC1CCCCCCC1)c1cc([N+](=O)[O-])ccc1Cl | 1 | 66* | 0 | 0 | 6 | 65*
CC(=O)Nc1cccc(NC(=O)c2ccc(Br)cc2)c1 | -5 | -3 | -17 | 0 | -8 | /
CC(C)N(C(=O)CSc1nnc(NC(=O)c2ccco2)s1)C(C)C | 1 | -11 | -1 | 0 | 11 | /
COc1ccc(CCNC(=O)C/C(C)=N/NC(=O)C2CCCCC2)cc1OC | -4 | -5 | -2 | 0 | -2 | /
O=C(COC(=O)c1cc([N+](=O)[O-])ccc1N1CCOCC1)NC1CCS(=O)(=O)C1 (stereo not given) | -3 | 16 | 1 | 0 | -7 | /
O=C(COC(=O)Cc1ccc(F)cc1)NC(=O)NC1CCCC1 | -5 | -4 | 0 | 0 | -1 | /
O=c1c2ccccc2oc2cc(C#CC3(O)CCCCC3)ccc12 | 5 | 55* | -20 | 0 | -29 | 36
CN(C(=O)COC(=O)c1c2c(nc3ccccc13)/C(=C/c1cccc([N+](=O)[O-])c1)CCC2)C1CCS(=O)(=O)C1 (stereo not given) | -2 | 67* | 3 | -1 | 8 | 14
O=C(Nc1ccc(Cl)cc1)c1csc(-c2ccccc2)n1 | -1 | 61* | -6 | 0 | 4 | 59*
SMILES | ADAM17 inh | FAS TE block | GRIN3A LBD mod | aDG glyco up | ADAM10 inh | FAS-TE conf
COc1ccc(C2CC(c3ccccc3)=NN2C(=O)COC(=O)c2cccc(S(=O)(=O)N(C)C)c2)cc1 (stereo not given) | 6 | 72* | 0 | 0 | 19 | 0
COc1cccc(CNC(=O)COC(=O)c2cc([N+](=O)[O-])ccc2N2CCCC2)c1 | -1 | 81* | 1 | 0 | 11 | 85*
CCc1ccc(C(=O)COC(=O)c2cc([N+](=O)[O-])ccc2N2CCOCC2)cc1 | 4 | 80* | 0 | 0 | 2 | 80*
Cc1ccc(Oc2nc3c(c(=O)n(Cc4ccccc4F)c(=O)n3C)n2C)cc1 | 1 | 16 | 3 | 0 | 0 | /
COc1ccc2[nH]c3c(c2c1)CCN1C(=O)C(CC(=O)NCC24CC5CC(CC(C5)C2)C4)C[C@H](C(=O)N2CCOCC2)[C@@]31CCC1CCCC1 (stereo not given in full) | -2 | 80* | 0 | 1 | -9 | 15
COc1cccc(NC(=O)c2cnc[nH]2)c1 | 0 | -6 | 1 | 0 | 4 | /
Cc1ccccc1CNC(=O)c1ccc(Cl)c([N+](=O)[O-])c1 | 0 | 34 | -19 | 0 | 0 | /
O=C(O)/C=C/c1ccc(Oc2ncccn2)cc1 | -1 | -10 | 1 | 0 | 2 | /
Cc1cc(Cl)ccc1NC(=O)COC(=O)c1cc([N+](=O)[O-])ccc1N1CCOCC1 | 2 | 77* | 0 | 0 | 6 | 79*
CN1C(=S)SC(C)(NO)C1(C)C (stereo not given) | / | -11 | 2 | 0 | / | /
O=C(O)c1cn(-c2ccc(F)cc2)c2cc(N3CCNCC3)c(F)cc2c1=O | -114 | 1 | 5 | 0 | -435 | /
O=C(Nc1ccccc1)N1CCCC1c1cccs1 (stereo not given) | -4 | 0 | 1 | 0 | -5 | /
CN(C(=O)c1cccc(NC(=O)Cc2ccc(NC(=O)C3CCN(S(=O)(=O)c4cccc([N+](=O)[O-])c4)CC3)cc2)c1)C1CCCCC1 | 3 | 52* | 7 | 0 | 11 | 25
COCC(=O)N(Cc1cc2ccccc2[nH]c1=O)c1ccccc1OC | -6 | -12 | -1 | 0 | -14 | /
